Epigenetic mod – derepresses silenced GFP locus in mouse C127i cells | mouse C127i GFP locus derepression, cytometry, 30 h | Potency, µM (series often up to 46.1 µM), for the others: at the top dose GFP derepression (activation) | 68,000 tested, 0.09% active | AID 597; note: % of control where 0% means no effect
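Murine C127i mammary cells carrying a silenced, stably integrated CMV-driven GFP reporter were treated with compound for 30 hours at 37 C. After PBS washes, GFP-positive cells were counted by laser-scanning microplate cytometry.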
ALOX15 inhib – blocks human 15-lipoxygenase activity; purified 15hLO-1, xylenol orange hydroperoxide absorbance; AID 887; Potency, µM (titrated, usually from 57.1 µM), inactives show at the top dose activity change, negative = inhibition, most hits filed as inhibitors; 74,000 tested, 1.4% active; P16050; note: potency is the fitted concentration of half-maximal effect; % is set by controls: 0 for no effect and ±100 for the full control effect; nearly all actives have a fitted effect of over 55% in size
Target sequence (P16050 whole entry, looked up): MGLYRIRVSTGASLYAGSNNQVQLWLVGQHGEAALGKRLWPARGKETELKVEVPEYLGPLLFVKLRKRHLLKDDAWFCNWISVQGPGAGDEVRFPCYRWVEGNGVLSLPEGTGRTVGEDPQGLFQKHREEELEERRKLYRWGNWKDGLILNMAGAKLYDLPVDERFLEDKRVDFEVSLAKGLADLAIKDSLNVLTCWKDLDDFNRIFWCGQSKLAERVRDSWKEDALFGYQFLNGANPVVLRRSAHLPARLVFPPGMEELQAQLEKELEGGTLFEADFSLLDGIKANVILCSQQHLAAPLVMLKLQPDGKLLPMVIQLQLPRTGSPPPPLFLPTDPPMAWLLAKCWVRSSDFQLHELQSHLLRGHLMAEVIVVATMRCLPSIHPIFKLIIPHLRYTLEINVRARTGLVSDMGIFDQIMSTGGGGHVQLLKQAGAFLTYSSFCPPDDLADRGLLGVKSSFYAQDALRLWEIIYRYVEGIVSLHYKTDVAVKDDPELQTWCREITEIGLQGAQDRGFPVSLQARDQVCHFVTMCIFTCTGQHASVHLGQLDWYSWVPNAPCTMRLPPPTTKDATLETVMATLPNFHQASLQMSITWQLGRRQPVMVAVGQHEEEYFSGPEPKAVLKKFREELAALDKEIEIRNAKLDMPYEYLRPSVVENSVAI
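Compounds were preincubated 15 min at room temperature with 40 nM purified human enzyme (25 mM Hepes pH 7.5, 0.01% Triton X-100); 50 uM arachidonic acid reacted 6 min. Fe-xylenol orange detection, 30 min, absorbance ratio 573/405 nm.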
Tau filament bind – tau filament binding. P10636. recombinant tau filaments, thioflavin S fluorescence, 15 h; filaments grown with octadecylsulfate alongside compound. Potency, µM (doses to about 57.1 µM), inactives show top-dose activity change, negative = inhibition. 71,000 tested, 2% active. AID 596;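 note: potency is the fitted concentration of half-maximal effect; % is set by controls: 0 for no effect and ±100 for the full control effect; actives lower thioflavin S fluorescence by blocking filaments or displacing dye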
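ThS-based fibril read: tau 1 uM final, inducer ODS 30 uM final, 37 C for 15 h, ex 450/em 510 nm.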
DNA Pol III inh – inhibitors of bacterial DNA polymerase III holoenzyme. 71,000 tested, 0.25% active. reconstituted DNA polymerase III holoenzyme replication, biochemical. AID 603. Potency, µM (highest dose often 57.1 µM), inactives show top-dose activity change, negative = inhibition; note: potency is the fitted concentration of half-maximal effect; % is set by controls: 0 for no effect and ±100 for the full control effect
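Reconstituted *E. coli* holoenzyme (0.35 nM Pol III, 1 nM beta, 154 nM SSB, 2 nM primase) was preincubated with compound for 15 min at RT. Synthesis on 1.4 nM ssM13Gori ran 35 min, then was stopped with PicoGreen/EDTA and read as dsDNA fluorescence.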
HBB splicing – hemoglobin beta splicing modulation. Potency, µM (top dose mostly 46.1 µM), for the others: at the top dose activation, most hits filed as activators. HBB splicing reporter cell assay, activation; EGFP reporter with mutant IVS2-654 intron; response scale: normalised to 500 nM splice-correcting PNA. 65,000 tested, 0.06% active. AID 925; note: potency is the fitted concentration of half-maximal effect; 0% is about no effect
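HeLa cells stably expressing EGFP interrupted by mutant beta-globin intron 2 (IVS2-654), 500/well in 2% FCS. Treated with compound for 2 days at 37C. Splicing correction scored as total well GFP intensity (488 nm excitation, 500-520 nm emission); 500 nM antisense PNA served as control.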
Ub-GFP proteasome – proteasome inhibitors stabilizing ubiquitin-GFP reporter; Ubiquitin-GFP reporter cells, proteasome inhibition, GFP fluorescence; response scale: untreated = 0%, 10 µM MG-132 = 100%; Potency, µM (highest dose often 45.9 µM), for inactives: at the highest dose activation (GFP accumulation), hits mostly activators; 67,000 tested, under 10 active; active = well fitted activation curve with a large enough effect, not every such curve was filed as active; inconclusive = small, poorly fitted or top-dose-only effect, or another doubt; inactive = no such curve, though single readings can be large or run the other way; note: potency is the fitted concentration of half-maximal effect
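U2OS Ub(G76V)-GFP reporter; O/N plating, 0.5% FBS; cpd 46 uM–2.9 nM, 4 h, 37 °C; GFP+ cell count, 488/515 nm; norm. to basal vs 10 uM MG-132; CRC fit.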
* marks the source's active call; other numbers are inactive results; i = inactive; ? = inconclusive; . = no result shown; ! = not active in a repeat; [ ] = dose if it differs, or a comment. In the library only some 3.2% were active in any assay of this set; here they are far more common. Unless noted, calls come from the whole dose curve; as a rule, active = well fitted curve in the direction sought with a large enough effect; inconclusive = small, poorly fitted or top-dose-only effect, or another doubt; inactive = no such curve, though single readings can be large; an effect the other way counts as inactive or inconclusive.

SMILES	Epigenetic mod	ALOX15 inhib	Tau filament bind	DNA Pol III inh	HBB splicing	Ub-GFP proteasome
CCOc1ccc(C(=O)Nc2ccc(N3CCCC3)cc2)cc1	2%	?	10µM*	-8%	1%[57.5 µM]	-1%
CN1CCc2cc(NC(=O)Nc3cccnc3)ccc21	-2%	6%	-14%	-2%	3%	4%
CCOC(=O)c1cnc2c(C)cccc2c1NCc1ccco1	-2%	-1%	22%	-11%	0%[9.22 µM]	8%
CCCn1c(CCC(=O)O)ccc1-c1ccc(F)cc1	-3%	7.9µM*	?	-8%	3%	6%
C[C@@H](/C=C\c1cccc(Oc2ccc(F)cc2)c1)N(O)C(N)=O	-1%	10µM*	?	-5%	0%	0%
c1coc(-c2nc(-c3ccco3)c(-c3ccco3)nc2-c2ccco2)c1	0%	2µM*	?	1.6µM*	0%[57.5 µM]	2%
COc1ccccc1CNc1ncnc2ccc(-c3ccccc3C#N)cc12	0%[9.22 µM]	-11%	i	15%	0%	-7%
COc1ccc([C@@H](C)c2cc3c(cc2O)OCO3)cc1	2%[9.22 µM]	3.2µM*	-5%[11.4 µM]	-2%[11.4 µM]	-1%[9.22 µM]	-2%[9.17 µM]
CC(C)COC(=O)c1cc(-c2ccc(/C=N/n3cnnc3)o2)ccc1Cl	3%	3%	25µM*	-6%	2%	0%
CN1CCN(c2nc3ccccc3nc2C(C#N)C(=O)OC2CCCCC2)CC1 (stereo unspecified)	2%	-8%	0.63µM*	4%	5%[57.5 µM]	6%
Cc1c(Cl)ccc2c1NC(=O)[C@]21[C@@H]2C(=O)N(Cc3ccccc3)C(=O)[C@@H]2[C@@H]2CCCN21	0%	?	25µM*	-2%	-5%[57.5 µM]	3%
CN1CCc2nc(NC(=O)c3cccc(S(=O)(=O)N4CCc5ccccc54)c3)sc2C1	1%	16µM*	213%	7%	0%	7%
Cc1nn(-c2ccccc2)c2[nH]c(=O)c(CNc3ccc(N4CCOCC4)cc3)cc12	0%	13µM*	20µM*	-4%	4%	15%
CC1=CC(C)(C)N(C(=O)c2ccccc2)c2ccccc21	2%	-30%	1%	-1%	2%	16%
O=C(NC1CCCC1)C(c1ccsc1)N(Cc1ccco1)C(=O)Cc1cccs1 (stereo unspecified)	22%	0.4µM*	16µM*	-10%	.	0%
CCC[C@@H]1O[C@@H]2C[C@@H]3[C@@H]4CCC5=CC(=O)C=C[C@@]5(C)[C@H]4[C@H](O)C[C@@]3(C)[C@@]2(C(=O)CO)O1	1%	.	-8%	-7%	0%	-5%
O[C@H](C[C@@H]1CCCCN1)c1ccc2c(c1)oc1ccccc12	1.3µM*	8%[11.4 µM]	14%[11.4 µM]	-10%[11.4 µM]	2%[9.22 µM]	-2%[9.17 µM]
COc1ccc(C2CC(=O)N3CN(c4ccc(C)c(Cl)c4)CSC3=C2C#N)cc1 (stereo unspecified)	.	?	-10%	-4%	0%	-9%
COc1cccc2c1C(=O)c1c(O)c3c(c(O)c1C2=O)C[C@](O)(C(=O)CO)C[C@@H]3O[C@H]1C[C@H](N)[C@@H](O)[C@H](C)O1	0%[9.22 µM]	.	-1%[11.4 µM]	3%[11.4 µM]	1%[9.22 µM]	1%[9.17 µM]
COc1cccc(Nc2ncc3nc(C)c(=O)n(Cc4cccs4)c3n2)c1	19%[9.22 µM]	-3%	153%	-2%	16µM*	25%
CCC(c1nnc(SCC(=O)Nc2ccc(C(=O)Nc3ccccc3OC)cc2)o1)N(C)C (stereo unspecified)	6%	19%	20µM*	-2%	-4%	5%
COCCOC(=O)C1=C(C)NC(C)=C(C(=O)OC(C)C)[C@@H]1c1cccc([N+](=O)[O-])c1	0%	-5%	32µM*!	-2%	-1%	-7%
N[C@@H](CSCc1ccc(I)cc1)C(=O)O	3%[9.22 µM]	8%[11.4 µM]	6%[11.4 µM]	-4%[11.4 µM]	3%[9.22 µM]	-3%[9.17 µM]
CC(=O)N1CCN(c2ccc(Nc3ncnc4c3oc3ccccc34)cc2)CC1	2%	-14%	25µM*	-2%	3%[0.369 µM]	-1%
c1c[nH]cn1	.	-6%	3%	-2%	1%	.
SMILES	Epigenetic mod	ALOX15 inhib	Tau filament bind	DNA Pol III inh	HBB splicing	Ub-GFP proteasome
OC(CN(c1ccccc1)c1ccccc1)Cn1cnc2ccccc21 (stereo unspecified)	2%	16%	13µM*	5%	-1%	4%
CC(C)S	.	-2%	-9%	9%	0%	.
Cc1ccc(C(=O)/C=C/Nc2ccccn2)cc1	3%[20.6 µM]	.	.	.	.	.
CC(C)(c1cc(Br)c(O)c(Br)c1)c1cc(Br)c(O)c(Br)c1	.	2.5µM*	?	5%	-1%	.
COc1ccc2nc(NCN3C(=O)c4ccccc4C3=O)sc2c1	7%[9.22 µM]	-2%[11.4 µM]	-10%[11.4 µM]	0%[11.4 µM]	1%[9.22 µM]	-5%[9.17 µM]
N#CCc1ccccc1[N+](=O)[O-]	.	-7%	-2%	4%	1%	.
O=C(O)c1nnsc1-c1ccc(-c2snnc2C(=O)O)cc1	6%[9.22 µM]	-27%[11.4 µM]	-6%[11.4 µM]	-7%[11.4 µM]	1%[9.22 µM]	-5%[9.17 µM]
O=c1oc2ccccc2c(O)c1/C=N/c1nc(-c2ccc(O)c(O)c2)cs1	-7%[9.22 µM]	?	-7%[11.4 µM]	3%[11.4 µM]	4%[9.22 µM]	0%[9.17 µM]
CCc1cccc2c1NC(=O)[C@]21[C@@H]2C(=O)N(Cc3ccccc3)C(=O)[C@@H]2[C@@H]2CCCN21	-3%	-27%	25µM*	-2%	-1%	11%
CC(=O)[C@H]1CC[C@@H]2[C@]1(C)CC=C1[C@]23C=C[C@]2(C[C@H](O)CC[C@@]12C)[C@H](C(=O)O)[C@@H]3C(=O)O	2%[9.22 µM]	7%[11.4 µM]	-3%[11.4 µM]	-7%[11.4 µM]	0%[9.22 µM]	1%[9.17 µM]
CCn1c(SCC(=O)c2c[nH]c3ccccc23)nnc1-c1cccs1	20µM*	-4%	54%	3%	?	12%
CCc1ccc2oc(-c3cc(N)ccc3O)nc2c1	-3%	?	25µM*	-6%	1%[57.5 µM]	2%
CN1CCN(CCCBr)CC1	2%[9.22 µM]	2%[11.4 µM]	18%[11.4 µM]	-7%[11.4 µM]	2%[9.22 µM]	2%[9.17 µM]
O=C1c2ccccc2C(=O)c2c(O)c(O)cc(O)c21	.	5µM*	.	.	.	.
Cc1ccc(N(C)C)cc1	.	-3%	-10%	2%	1%	.
CCOc1ccc(C(=O)Nc2ccc(N3CCN(C)CC3)cc2)cc1Br	-2%	?	10µM*	-4%	-1%	1%
COc1ccc(C2CC(=O)N3CN(c4ccccc4F)CSC3=C2C#N)cc1OC (stereo unspecified)	5%	0.32µM*	8%	-25%	0%	12%
CC(=O)C1=C(C)NC(SCC(=O)c2ccc(Cl)cc2Cl)=C(C#N)C1c1ccco1 (stereo unspecified)	2%	13µM*	110%	0%	-2%[9.22 µM]	-8%
Cc1cc(O)ccc1Nc1nc2ccccc2nc1Nc1ccc(O)cc1C	2%	16µM*	7.9µM*	0%	2%	11%
Cc1cc(N2CCOCC2)c2c(N)c(C)cc(C)c2n1	9%	2%	16µM*	-6%	-2%	1%

Screening results from PubChem.
